Screening results: PubChem BioAssay, National Center for Advancing Translational Sciences (NCATS)
Most compounds without a hit are left out; they make up all but 3.8% or so of the library.
ATXN2 expr inh – Primary qHTS for Inhibitors of ATXN expression; Potency, µM (titrated, usually from 57 µM), hits mostly inhibitors; HEK-293 ATXN2-luciferase reporter, luminescence, 24 h; 360,000 tested, 0.72% active; further: nearly all actives have a fitted effect of over 55% in size
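qHTS (up to 57 uM final) was run with 24 h compound exposure of reporter cells at 37 °C. Each well was multiplexed: SteadyGlo luminescence measured ATXN2-luciferase expression after a fluorogenic Gly-Phe-AFC viability readout (25 uM final).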
S2 tox – Viability Counterscreen for Primary qHTS for Inhibitors of ATXN expression; Potency, µM (titrated, usually from 56.7 µM), hits mostly cytotoxic; AID 651635, 2014; 400,000 tested, 0.49% active; S2 cells (HEK-293 line with an ATXN2-luciferase reporter) viability, CellTiter-Fluor protease fluorescence, 24 h; further: nearly all actives have a fitted effect of over 40% in size
HepG2 viability – qHTS for Inhibitors of TGF-b: Cytotox Counterscreen. HepG2 CAGA-GFP viability, ATP luminescence, 18 h. Potency, µM (doses to about 46.1 µM), usual class: cytotoxic. 410,000 tested, 0.76% active. AID 588856, 2011
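HepG2 CAGA-GFP cells (1000/well, DMEM with 1% FBS) received compound, then TGF-beta at 500 pg/mL final, and were incubated 18 hours at 37 degrees C. Viability was read by CellTiter-Glo luminescence. Media-only wells were set as complete cell-killing and DMSO as no toxicity.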
Nrf2 inh – Nrf2 qHTS screen for inhibitors; A549 ARE-Fluc reporter, luciferase luminescence, 18-24 h; Potency, µM (top dose mostly 46 µM), hits mostly inhibitors; 360,000 tested, 2.1% active; further: nearly all actives have a fitted effect of over 60% in size
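Concentration-response testing used A549 ARE_Fluc cells at 5000 cells/well. Following an 18-24 h compound incubation, viability was read by fluorescence (Ex 405/Em 525) and luciferase output by luminescence.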
A549 viability – Nrf2 qHTS screen for inhibitors: counterscreen for cytotoxicity | A549 ARE-Fluc cells, CellTiter-Fluor viability, 18-24 h | Potency, µM (top dose mostly 46 µM), hits mostly inhibitors | 390,000 tested, 0.16% active
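Cytotoxicity counterscreen: CellTiter-Fluor fluorescence was measured in A549 ARE_Fluc cells after 18-24 h of compound exposure in a concentration series. The subsequent BugLite luminescent read reports ARE-luciferase activity.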
TGFb inhibitor – qHTS for Inhibitors of TGF-b; HepG2 CAGA-GFP TGF-b/SMAD3 reporter, GFP fluorescence, 18 h; TGF-beta stimulated, 500 pg/mL final; Potency, µM (doses to about 46.1 µM), hits mostly inhibitors; 410,000 tested, 1.2% active; AID 588855, 2011; further: nearly all actives have a fitted effect of over 65% in size
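Per well, imaged GFP fluorescence of HEPG2 CAGA-GFP cells gives the signal; cells get compound, then TGF-beta (500 pg/mL final), 18 h at 37 degrees C; %Activity versus -TGF-beta and +DMSO controls.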
A number is an active result; 0 = inactive; ? = inconclusive; - = no result shown. The call rests on the fitted dose curve; in most records, active means well fitted curve in the direction sought with a large enough effect; inconclusive means small, poorly fitted or top-dose-only effect, or another doubt; inactive means no such curve, though single readings can be large; an effect the other way counts as inactive or inconclusive.

SMILES	ATXN2 expr inh	S2 tox	HepG2 viability	Nrf2 inh	A549 viability	TGFb inhibitor
Cc1nc(N2CCN(Cc3ccccc3)CC2)nc2c1C(=O)CC(c1ccco1)C2 (centres undefined)	0	0	0	?	0	0
COc1cccc(-c2nc(-c3ccccn3)no2)c1	?	0	10µM	?	0	0
CCC(=O)O[C@]1(C(=O)CO)CC[C@H]2[C@@H]3CCC4=CC(=O)CC[C@]4(C)[C@@H]3CC[C@@]21C	0	-	-	-	-	-
O=C(Nc1cccn(Cc2c(Cl)cccc2Cl)c1=O)c1ccc(Cl)cc1Cl	0	0	0	?	?	0
Cc1cccc2c1-c1sc(C(=O)NCCCN3CCCC(C)C3)cc1CO2 (centres undefined)	35µM	?	0	0	0	?
CCC1CN(C(=O)N2CCC(C(=O)N3CCN(c4cccc(C)c4C)CC3)CC2)c2ccccc2O1 (centres undefined)	-	-	0	0	0	?
CC(C)(C)OC(=O)NCCc1nnc(SCc2ccccc2)o1	-	0	0	0	0	0
c1ccc(Nc2cc(Nc3ccccc3)[nH]n2)cc1	0	?	10µM	0	0	16µM
CSc1cccc(Nc2cc(C(=O)NCCCN(Cc3ccccc3)C(C)C)c3ccccc3n2)c1	25µM	?	10µM	-	?	?
COc1ccc(S(=O)(=O)N2CCC(NC(=O)c3cccnc3)CC2)cc1	0	0	0	0	0	0
CCOC(=O)c1[nH]c2c(c1C)C(=O)CC(c1ccc(OC)c(OC)c1)C2 (centres undefined)	0	?	0	0	0	0
CC[N+](CC)(CC#Cc1ccccc1)CC#Cc1ccccc1	0	0	0	15µM	0	0
Cc1nc2cc(C(F)(F)F)ccc2n1CCNc1nc(-c2ccc([N+](=O)[O-])c(Cl)c2)cs1	?	?	0	0	0	16µM
Cc1cc(C)c(S(=O)(=O)N2CCCOC2CNC(=O)C(=O)NCCc2c[nH]c3ccccc23)c(C)c1 (centres undefined)	0	0	0	?	0	?
O=[N+]([O-])c1ccc(N2CCCC2)c([N+](=O)[O-])c1	-	0	0	-	-	0
NS(=O)(=O)c1cccc(C(=O)N2CCCc3ccccc32)c1	-	?	0	-	-	0
CN(Cc1ccccc1)C(=O)c1ccc(NC(=O)Cc2ccc(NC(=O)C3CCCN(C(=O)C4CCC4)C3)cc2)cc1 (centres undefined)	0	0	0	?	0	0
CC(=O)c1ccc(OCC(=O)OCC(=O)c2ccc(S(=O)(=O)N3CCCCC3)cc2)cc1	-	0	0	-	-	0
Cc1[nH]n(-c2ccccc2)c(=O)c1N=Nc1nccs1	22.4µM	-	0	?	?	?
O=C(Nc1cccc(S(=O)(=O)NC2=NCCCCC2)c1)c1ccc(Cl)cc1	0	?	0	15µM	0	0
Nc1nc(Nc2cccc(Cl)c2)n[nH]1	0	0	0	?	0	0
N#Cc1cccc(NCC(=O)Nc2cccc(S(=O)(=O)N3CCCCC3)c2)c1	0	0	0	?	0	?
CCOC(=O)c1ccc(NC(=O)c2c(-c3c(F)cccc3Cl)noc2C)cc1	0	0	0	0	0	0
CCOC(=O)c1cnc2ccc(OCC)cc2c1N1CCN(c2ccccc2F)CC1	0	?	0	0	0	11.2µM
CCOc1ccc(C(=O)C(CN2CCOCC2)c2ccccc2)cc1 (centres undefined)	28µM	-	0	?	0	?
SMILES	ATXN2 expr inh	S2 tox	HepG2 viability	Nrf2 inh	A549 viability	TGFb inhibitor
CC(CCc1ccccc1)NC(=O)Cn1c(=O)nc(-c2ccccc2)c2cc(Cl)ccc21 (centres undefined)	-	-	0	-	?	0
COc1cc(OC)cc(C(=O)N[C@H](C(=O)Nc2nc3c(s2)CCCC3)C(C)C)c1	-	0	0	23.1µM	0	?
COc1ccc(N2CCN(C(=O)COC(=O)c3ccc(C)o3)CC2)cc1	0	0	0	0	0	0
CC(C)(C)OC(=O)[C@H](Cc1ccccc1)NC(=O)c1[nH]cnc1C(=O)N[C@@H](Cc1ccccc1)C(=O)OCc1ccccc1	0	?	0	?	0	?
O=[N+]([O-])c1cccc(-c2nc(-c3ccccn3)no2)c1	-	0	0	?	0	0
COc1ccc(NS(=O)(=O)c2ccc3oc(SC(C)C(N)=O)nc3c2)cc1 (centres undefined)	0	0	0	23µM	0	0
Cc1ccc(S(=O)(=O)n2cccc2/C=C/[N+](=O)[O-])cc1	-	?	12.6µM	-	-	14.1µM
O=C(CN(Cc1ccccc1)C(=O)CCl)c1cccc(Br)c1	22µM	25µM	0	0	0	?
COC(=O)c1ccc(NC(=O)CSc2cn(CC(=O)N3CCCCC3)c3ccccc23)cc1	-	-	0	0	0	5.6µM
CCCCCCCCn1c2c(c(=N)c3ccccc31)CCC2	7.52µM	?	0	2.91µM	?	?
CC(=O)c1c(C)[nH]c(C(=O)OC(C)C(=O)Nc2ccc(C)c(S(=O)(=O)N3CCOCC3)c2)c1C (centres undefined)	0	0	0	0	0	0
COc1ccc(CCN(C)C(=O)c2cc(S(=O)(=O)N3CCCCCC3)ccc2OC)cc1OC	0	0	0	?	0	0
O=C(Nc1ccc(Cl)cc1)Nc1cccc(C(=O)O)c1	8.9µM	0	0	?	0	0
Cc1cc(C(=O)NCc2nnc3n2CCN(Cc2ccc(F)cc2F)CC3)c(C)o1	-	0	-	-	-	-
O=S(=O)(c1ccccc1)N(CC1CO1)c1cccc2ccccc12 (centres undefined)	0	0	0	0	0	0
CC(C)(C)c1ccc(NC(=O)COC(=O)c2ccc(NS(=O)(=O)c3ccc(F)c(F)c3)cc2)cc1	0	0	0	0	0	14µM
Cc1ccc(-c2nnc(-c3ccc(NC(=O)Cc4cccs4)cc3)o2)cc1	?	?	0	9.2µM	13µM	0
C#C[C@]1(O)CC[C@H]2[C@@H]3CCc4cc(OC5CCCC5)ccc4[C@H]3CC[C@@]21C	?	31.6µM	0	0	0	0
CC(C)C[C@H](NC(=O)c1[nH]cnc1C(=O)Nc1ccccc1F)C(=O)OC(C)(C)C	?	?	11.2µM	-	-	?
Cc1ccc(NC(=O)Cn2cnc3c(nnn3Cc3ccc(F)cc3)c2=O)cc1	0	0	0	0	0	0
CCCCCCCCn1cnc2c(N)c(C)c(C)cc21	0	0	20µM	-	0	?
CCOC(=O)/C=C/C(=O)Nc1ccc(S(=O)(=O)Nc2c(C)cc(C)cc2C)cc1	?	?	0	0	0	?
CCOc1ccccc1Nc1nnc(SCc2nnc(-c3cc(OC)c(OC)c(OC)c3)o2)s1	0	0	0	16µM	?	0
